Where a name gives a salt, the structure may show the parent alone.

One assay deals with E18 rat cortical neuron-glia co-culture. The assay is described as follows: myelination (MBP fiber length per Olig2+ nucleus), % of 1 µM DAPT response (DMSO = 0) (% of DAPT); higher = more myelination, active = 50 or more. To be noted: 1 µM; treatment time: 8 days (DIV5-DIV13). The gist of the method:
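Rat cortical co-cultures from E18 tissue were dissociated with papain and plated at 20,000 cells/well on 96-well plates coated with poly-d-lysine/laminin. From DIV5 to DIV13, library compounds were added at 1 or 5 µM in myelination medium. After fixation in 4 % paraformaldehyde, cultures were immunostained for MBP and Olig2 and counterstained with DAPI, and four 10X fields were analysed in each of duplicate wells. The myelination value is the length of continuous straight MBP fibers per Olig2+ nucleus, normalised so that 0.1 % DMSO is 0 and a 1 µM positive control is 100.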
On to `CC(C)(O)[C@@H]1[C@H]2OC(=O)[C@@H]1[C@]1(O)C[C@H]3O[C@]34C(=O)O[C@H]2[C@]14C` [Picrotin], for which the myelination is -12.7 (inactive).

Take `COc1ccc(C(CN(C)C)C2(O)CCCCC2)cc1` (centres undefined) [Venlafaxine]: the myelination was -11.7 (inactive).

As for `CCOC(=O)c1cncn1[C@H](C)c1ccccc1` [Etomidate], the myelination is -14.6 (inactive).

Turning to `COc1cccc(C2(O)CCCCC2CN(C)C)c1` (centres undefined) [Tramadol], the myelination was -12.4 (inactive).

Take `c1ccc(Cn2ccnc2)cc1` [1-Benzylimidazole]: the myelination was -11.8 (inactive).

For `O=C1CN=C(c2ccccc2)c2cc([N+](=O)[O-])ccc2N1` [Nitrazepam], the myelination was -6.44 (inactive).

As for `CCCC(C)(COC(N)=O)COC(=O)NC(C)C` (centres undefined) [Carisoprodol], the myelination was -13 (inactive).

Regarding `CN1[C@@H]2C[C@@H](OC(=O)[C@H](CO)c3ccccc3)C[C@H]1[C@@H]1O[C@@H]12` [Scopolamine hydrobromide], the myelination is -49.5 (inactive).

As for `Oc1cc2c(cc1O)[C@H]1c3ccccc3CN[C@@H]1CC2` (racemic) [Dihydrexidine], the myelination is -4.93 (inactive).

Consider `N=C(NCc1ccc(Cl)cc1)SCCCc1c[nH]cn1` [Clobenpropit], for which the myelination is -13 (inactive).

Turning to `O=C1CC[C@@]2(O)[C@H]3Cc4ccc(O)c5c4[C@@]2(CCN3CC2CC2)[C@H]1O5` [Naltrexone], the myelination is 14.8 (inactive).

As to `COc1cc(N)c(Cl)cc1C(=O)NC1CN2CCC1CC2` (centres undefined) [Zacopride], the myelination is -11.9 (inactive).

In the case of `c1cncc([C@@H]2CCCN2)c1` [Nornicotine], the myelination is -20.2 (inactive).

Turning to `CCCN1C[C@H](CSC)C[C@@H]2c3cccc4[nH]cc(c34)C[C@H]21` [Pergolide], the myelination was -19.3 (inactive).

On to `CN1CC[C@@H](c2ccc(F)cc2)[C@H](COc2ccc3c(c2)OCO3)C1` [N-Methylparoxetine], for which the myelination was -58.7 (inactive).

Turning to `Cc1ncc2n1-c1ccc(Cl)cc1C(c1ccccc1F)=NC2` [Midazolam], the myelination is -0.202 (inactive).

Take `CN1[C@@H]2CC[C@H]1C[C@@H](OC(=O)[C@H](CO)c1ccccc1)C2` [Hyoscyamine]: the myelination is -15.1 (inactive).

On to `C[C@]12CCC(=O)C=C1CC[C@@H]1[C@@H]2CC[C@@]2(C)[C@H]1CC[C@]2(C)O` [Methyltestosterone], for which the myelination was -24.8 (inactive).

Consider `COc1cc([C@@H]2c3cc4c(cc3[C@H](O)[C@H]3COC(=O)[C@H]23)OCO4)cc(OC)c1OC` [Podophyllotoxin], for which the myelination was -13.9 (inactive).

On to `COc1ccc2[nH]cc(CCN)c2c1` [5-Methoxytryptamine], for which the myelination is -6.66 (inactive).

For `CNC(=O)Oc1ccc2c(c1)[C@]1(C)CCN(C)[C@@H]1N2C` [Physostigmine], the myelination was -13.2 (inactive).

Consider `CCN(CC)CCOC(=O)C(O)(c1ccccc1)c1ccccc1` [Benactyzine], for which the myelination was 1.93 (inactive).

For `NCCc1ccccn1` [2-(2-aminoethyl)pyridine], the myelination is -7.37 (inactive).

On to `C[C@H]1CCC[C@H](O)CCCCCc2cc(O)cc(O)c2C(=O)O1` [Zeranol], for which the myelination was -13.7 (inactive).

Take `CNC1=Nc2ccc(Cl)cc2C(c2ccccc2)=[N+]([O-])C1` [Chlordiazepoxide]: the myelination is 0.872 (inactive).

Regarding `CN1CC[C@]23CCCC[C@H]2[C@H]1Cc1ccc(O)cc13` [Levorphanol], the myelination was -27.6 (inactive).

On to `CC(C)CC(N(C)C)C1(c2ccc(Cl)cc2)CCC1` (centres undefined) [Sibutramine], for which the myelination was -9.43 (inactive).

Still in this assay, the particulars now being: 5 µM; treatment time: 8 days (DIV5-DIV13).
Turning to `CC(C)(O)[C@@H]1[C@H]2OC(=O)[C@@H]1[C@]1(O)C[C@H]3O[C@]34C(=O)O[C@H]2[C@]14C` [Picrotin], the myelination was -5.47 (inactive).

For the compound `COc1ccc(C(CN(C)C)C2(O)CCCCC2)cc1` (centres undefined) [Venlafaxine], the myelination was -3.31 (inactive).

As for `CCOC(=O)c1cncn1[C@H](C)c1ccccc1` [Etomidate], the myelination was 6.64 (inactive).

As for `COc1cccc(C2(O)CCCCC2CN(C)C)c1` (centres undefined) [Tramadol], the myelination is -7.33 (inactive).

`c1ccc(Cn2ccnc2)cc1` [1-Benzylimidazole]: the myelination is -0.886 (inactive).

As for `O=C1CN=C(c2ccccc2)c2cc([N+](=O)[O-])ccc2N1` [Nitrazepam], the myelination was 0.525 (inactive).

With `CCCC(C)(COC(N)=O)COC(=O)NC(C)C` (centres undefined) [Carisoprodol], the myelination was -11.9 (inactive).

Take `CN1[C@@H]2C[C@@H](OC(=O)[C@H](CO)c3ccccc3)C[C@H]1[C@@H]1O[C@@H]12` [Scopolamine hydrobromide]: the myelination is -31.2 (inactive).

As for `Oc1cc2c(cc1O)[C@H]1c3ccccc3CN[C@@H]1CC2` (racemic) [Dihydrexidine], the myelination was -20.9 (inactive).

`N=C(NCc1ccc(Cl)cc1)SCCCc1c[nH]cn1` [Clobenpropit]: the myelination is 3.66 (inactive).

As for `O=C1CC[C@@]2(O)[C@H]3Cc4ccc(O)c5c4[C@@]2(CCN3CC2CC2)[C@H]1O5` [Naltrexone], the myelination is 1.8 (inactive).

`COc1cc(N)c(Cl)cc1C(=O)NC1CN2CCC1CC2` (centres undefined) [Zacopride]: the myelination is -0.361 (inactive).

On to `c1cncc([C@@H]2CCCN2)c1` [Nornicotine], for which the myelination is -19 (inactive).

For `CCCN1C[C@H](CSC)C[C@@H]2c3cccc4[nH]cc(c34)C[C@H]21` [Pergolide], the myelination was -24.9 (inactive).

Take `CN1CC[C@@H](c2ccc(F)cc2)[C@H](COc2ccc3c(c2)OCO3)C1` [N-Methylparoxetine]: the myelination is -60.5 (inactive).

Turning to `Cc1ncc2n1-c1ccc(Cl)cc1C(c1ccccc1F)=NC2` [Midazolam], the myelination was 31.1 (inactive).

For the compound `CN1[C@@H]2CC[C@H]1C[C@@H](OC(=O)[C@H](CO)c1ccccc1)C2` [Hyoscyamine], the myelination was -12.5 (inactive).

Take `C[C@]12CCC(=O)C=C1CC[C@@H]1[C@@H]2CC[C@@]2(C)[C@H]1CC[C@]2(C)O` [Methyltestosterone]: the myelination was -17.2 (inactive).

Turning to `COc1cc([C@@H]2c3cc4c(cc3[C@H](O)[C@H]3COC(=O)[C@H]23)OCO4)cc(OC)c1OC` [Podophyllotoxin], the myelination was -15.8 (inactive).

As to `COc1ccc2[nH]cc(CCN)c2c1` [5-Methoxytryptamine], the myelination was -8.85 (inactive).

On to `CNC(=O)Oc1ccc2c(c1)[C@]1(C)CCN(C)[C@@H]1N2C` [Physostigmine], for which the myelination was -9.34 (inactive).

Turning to `CCN(CC)CCOC(=O)C(O)(c1ccccc1)c1ccccc1` [Benactyzine], the myelination is 0.796 (inactive).

Turning to `NCCc1ccccn1` [2-(2-aminoethyl)pyridine], the myelination is -9.08 (inactive).

As for `C[C@H]1CCC[C@H](O)CCCCCc2cc(O)cc(O)c2C(=O)O1` [Zeranol], the myelination is -5.48 (inactive).

In the case of `CNC1=Nc2ccc(Cl)cc2C(c2ccccc2)=[N+]([O-])C1` [Chlordiazepoxide], the myelination is -16.1 (inactive).

Consider `CN1CC[C@]23CCCC[C@H]2[C@H]1Cc1ccc(O)cc13` [Levorphanol], for which the myelination was -51.1 (inactive).

With `CC(C)CC(N(C)C)C1(c2ccc(Cl)cc2)CCC1` (centres undefined) [Sibutramine], the myelination is -0.392 (inactive).

For the origin of these results see the supplement of paper PMC4840960.
